From PubChem BioAssay (NCI) come the findings set out here.

Common to all, as to assay: NCI-60 one-dose screen, 48 h (100 = growth as untreated, 0 = no growth, -100 = all killed)
One assay has as its system HCT-15 colon. The note with it: 10 µM unless noted.
A further assay has as its system HT29 colon. To be noted: 10 µM unless noted.
A further assay relates to SNB-75 CNS. To be noted: 10 µM unless noted.
Another assay concerns SNB-19 CNS. To be noted: 10 µM unless noted.
A further assay deals with U251 CNS. The note with it: 10 µM unless noted.
In a further assay the test system is PC-3 prostate. To be noted: 10 µM unless noted.
Another assay deals with SK-MEL-5 melanoma. To be noted: 10 µM unless noted.
A further assay has as its system UACC-62 melanoma. The note with it: 10 µM unless noted.
The next assay has as its system LOX IMVI melanoma. The note with it: 10 µM unless noted.
A further assay concerns SK-MEL-28 melanoma. To be noted: 10 µM unless noted.
Another assay relates to EKVX NSCLC. The note with it: 10 µM unless noted.
A further assay relates to SN12C renal. The note with it: 10 µM unless noted.
The test system of a further assay is UO-31 renal. The note with it: 10 µM unless noted.
The subject of the next assay is TK-10 renal. The note with it: 10 µM unless noted.
For the next assay, the system named is CAKI-1 renal. The note with it: 10 µM.
The test system of another assay is CCRF-CEM leukemia. The note with it: 10 µM unless noted.
A further assay concerns MOLT-4 leukemia. The note with it: 10 µM unless noted.
The next assay deals with ACHN renal. To be noted: 10 µM unless noted.
For the next assay, the system named is A498 renal. The note with it: 10 µM unless noted.
The next assay relates to SK-MEL-2 melanoma. The note with it: 10 µM unless noted.

The panel holds about 83,000 compounds, 20% with a hit somewhere; the sample as a whole holds those more often.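 Treatment: one concentration, 48 hours, 96-well format. Scoring: percent growth, with anything below 10 considered active.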 A number with no mark means an inactive call. The source made the active and inactive calls.

Turning to `COc1ccc(C2C(C#N)=C(N)Oc3c2sc2ccc(C)cc32)cc1` (stereo unspecified), the growth in the assay with HCT-15 colon was 19.2%; in the assay on HT29 colon, 25.3%; in the assay with SNB-75 CNS, -3.3% (active); in the assay on SNB-19 CNS, 38.6%; in the assay on U251 CNS, 26.9%; in the assay with PC-3 prostate, 33.1%. Besides, the growth with SK-MEL-5 melanoma was 2.75% (active); in the assay with UACC-62 melanoma, 23.4%; in the assay with LOX IMVI melanoma, 38%; with SK-MEL-28 melanoma, 55.6%; in the assay with EKVX NSCLC, 53.4%; in the assay with SN12C renal, 34.9%. Moreover, the growth was 41.7% in the assay with UO-31 renal; 81.4% in the assay with TK-10 renal; 32.1% in the assay with CAKI-1 renal; 26.4% with CCRF-CEM leukemia; 45% with MOLT-4 leukemia.

`C/C(=N\NC(=S)Nc1ccc(Br)cc1)c1cc2ccccc2oc1=O`: the growth in the assay with HCT-15 colon is 10%; in the assay on HT29 colon, 90.3%; with SNB-75 CNS, 17.5%; with SNB-19 CNS, 35.2%; in the assay on U251 CNS, 17.8%; with PC-3 prostate, 26.7%. The growth in the assay with SK-MEL-5 melanoma is -24.7% (active); in the assay with UACC-62 melanoma it was -20.5% (active); in the assay on LOX IMVI melanoma, 14%; in the assay with SK-MEL-28 melanoma it was 21.6%; in the assay on EKVX NSCLC it was 40.6%; in the assay on SN12C renal it was 35.2%. In addition, the growth in the assay with UO-31 renal was 19.5%; in the assay on ACHN renal, 14.9%; with CAKI-1 renal, 9.07% (active); with CCRF-CEM leukemia it was 12.5%; in the assay on MOLT-4 leukemia, 18.1%.

Regarding `Cn1cc(-c2nn3cc(-c4cccnc4)nc3s2)c2cc(F)ccc21`, the growth with HCT-15 colon was 60%; in the assay on HT29 colon, 67.1%; in the assay on SNB-75 CNS it was 86.9%; with SNB-19 CNS, 84.7%; in the assay on U251 CNS, 96.8%; in the assay on PC-3 prostate it was 79.4%. Further, the growth in the assay on SK-MEL-5 melanoma is 94.3%; in the assay with UACC-62 melanoma, 62.2%; in the assay with LOX IMVI melanoma it was 85.7%; in the assay on SK-MEL-28 melanoma, 81.7%; in the assay with EKVX NSCLC it was 80.9%; in the assay with SN12C renal, 85.2%. The growth was 70.5% in the assay on UO-31 renal; 83.8% in the assay on ACHN renal; 78.1% in the assay with CAKI-1 renal; 103% with A498 renal; 89.2% with CCRF-CEM leukemia.

`Cc1ccccc1/C=C/c1nn2c(-c3ccoc3C)nnc2s1`: the growth in the assay on HCT-15 colon is 97.9%; with HT29 colon, 97.7%; with SNB-75 CNS, 111%; in the assay on SNB-19 CNS, 90.8%; in the assay with U251 CNS, 97.6%; with PC-3 prostate, 99.4%. The growth in the assay on SK-MEL-5 melanoma was 98.4%; in the assay on UACC-62 melanoma, 88%; with LOX IMVI melanoma, 101%; in the assay with SK-MEL-28 melanoma, 94.9%; with EKVX NSCLC, 100%; in the assay with UO-31 renal, 85.4%. Moreover, the growth was 95.5% in the assay on TK-10 renal; 102% in the assay with ACHN renal; 89.8% in the assay on CAKI-1 renal; 89.5% in the assay on A498 renal; 108% in the assay on CCRF-CEM leukemia.

Regarding `N#Cc1ccc(S(=O)(=O)Nc2ccc(-c3cnc(N)[nH]3)cc2)cc1`, the growth in the assay on HCT-15 colon was 96.7%; with HT29 colon, 98.5%; with SNB-75 CNS, 106%; in the assay on SNB-19 CNS it was 94.1%; in the assay on U251 CNS, 98.3%; in the assay on PC-3 prostate, 99%. Further, the growth with SK-MEL-5 melanoma is 100%; in the assay with UACC-62 melanoma, 92.4%; in the assay on LOX IMVI melanoma, 97.9%; in the assay with SK-MEL-28 melanoma, 97.1%; with EKVX NSCLC, 105%; in the assay on UO-31 renal, 89.7%. The growth in the assay with TK-10 renal is 98.6%; in the assay with ACHN renal, 99.7%; in the assay on CAKI-1 renal, 92.3%; with A498 renal it was 101%; in the assay with CCRF-CEM leukemia it was 98.2%.

Regarding `C(=C(\C1=NCCN1)n1cnc2ccccc21)/c1ccc2ccccc2c1`, the growth with HCT-15 colon is 61.1%; with HT29 colon, 91.7%; in the assay on SNB-75 CNS it was 72.9%; in the assay on SNB-19 CNS, 81.3%; in the assay with U251 CNS, 87.3%; in the assay with PC-3 prostate it was 33.5%. Further, the growth in the assay with SK-MEL-5 melanoma is 63%; with UACC-62 melanoma, 77.2%; in the assay with LOX IMVI melanoma it was 71.5%; in the assay with SK-MEL-28 melanoma, 79.4%; in the assay with EKVX NSCLC it was 73.2%; in the assay with SN12C renal it was 73.3%. The growth was 68% with UO-31 renal; 77.8% in the assay on TK-10 renal; 72.9% with ACHN renal; 53.3% in the assay with CAKI-1 renal; 63.5% with CCRF-CEM leukemia; 67% with MOLT-4 leukemia.

Regarding `CCN(CC)CCN1C(=O)c2c(c3c4cc(Br)ccc4[nH]c3c3ccc4ccccc4c23)C1=O`, the growth with HCT-15 colon is -88.6% (active); in the assay with HT29 colon, -69.9% (active); with SNB-75 CNS, 77%; in the assay on SNB-19 CNS, -92.7% (active); in the assay with U251 CNS, -86.3% (active); with PC-3 prostate it was -80.9% (active). In addition, the growth with SK-MEL-5 melanoma was -83.6% (active); in the assay with UACC-62 melanoma, 31.7%; in the assay with SK-MEL-28 melanoma it was -70.1% (active); in the assay on SK-MEL-2 melanoma, 116%; in the assay with EKVX NSCLC it was -88.1% (active); in the assay with SN12C renal, -71.4% (active). The growth in the assay with UO-31 renal was -86.1% (active); in the assay with TK-10 renal, -73% (active); with ACHN renal, -100% (active); with CAKI-1 renal, 12.8%; in the assay with A498 renal it was 57.6%; in the assay on CCRF-CEM leukemia it was 1.96% (active). Moreover, in the assay on MOLT-4 leukemia, the growth was -30.7% (active).

For `COc1ccc2c(C3=C(c4cn(C)c5ccccc45)C(=O)NC3=O)coc2c1`, the growth was 20% in the assay with HCT-15 colon; 6.25% (active) with HT29 colon; 17.6% with SNB-75 CNS; 37.9% in the assay on SNB-19 CNS; 15.8% with U251 CNS; 21.9% with PC-3 prostate. In addition, the growth was 42.4% in the assay with SK-MEL-5 melanoma; 29.5% in the assay with UACC-62 melanoma; 34.8% in the assay with LOX IMVI melanoma; 65.2% in the assay with SK-MEL-28 melanoma; 50.7% in the assay with EKVX NSCLC; 32.3% in the assay on SN12C renal. The growth in the assay with UO-31 renal was 37.8%; with ACHN renal it was 37.4%; in the assay with CAKI-1 renal, 42%; in the assay on A498 renal, 34.9%; in the assay on CCRF-CEM leukemia, 18.8%.

For `C/C(Cc1ccc(Cl)cc1)=C(/c1ccccc1)c1ccc(OCCN)cc1`, the growth in the assay with HCT-15 colon is 101%; in the assay with HT29 colon, 102%; with SNB-75 CNS, 98.2%; with SNB-19 CNS, 92.9%; in the assay with U251 CNS it was 100%; in the assay with PC-3 prostate it was 99%. In addition, the growth was 99.1% in the assay with SK-MEL-5 melanoma; 91.7% with UACC-62 melanoma; 98% in the assay with LOX IMVI melanoma; 96% with SK-MEL-28 melanoma; 98.7% in the assay with EKVX NSCLC; 89.7% in the assay with UO-31 renal. Besides, the growth was 100% with TK-10 renal; 99.4% with ACHN renal; 92.5% in the assay on CAKI-1 renal; 95.8% in the assay with A498 renal; 110% in the assay with CCRF-CEM leukemia.
